Screens: PubChem BioAssay, Paczesny and Yang Labs, IUPUI and University of Michigan
ST2 IL33 inh – blocks human ST2 binding to IL-33. Q01638. AlphaLISA ST2-Fc/biotin-IL-33 interaction, 1 h. inhibition, % for hits at 17 µM. 2.3% of 78,000 active. AID 1259354; in the data active means inhibition above about 30%
Target sequence (Q01638 whole entry, looked up): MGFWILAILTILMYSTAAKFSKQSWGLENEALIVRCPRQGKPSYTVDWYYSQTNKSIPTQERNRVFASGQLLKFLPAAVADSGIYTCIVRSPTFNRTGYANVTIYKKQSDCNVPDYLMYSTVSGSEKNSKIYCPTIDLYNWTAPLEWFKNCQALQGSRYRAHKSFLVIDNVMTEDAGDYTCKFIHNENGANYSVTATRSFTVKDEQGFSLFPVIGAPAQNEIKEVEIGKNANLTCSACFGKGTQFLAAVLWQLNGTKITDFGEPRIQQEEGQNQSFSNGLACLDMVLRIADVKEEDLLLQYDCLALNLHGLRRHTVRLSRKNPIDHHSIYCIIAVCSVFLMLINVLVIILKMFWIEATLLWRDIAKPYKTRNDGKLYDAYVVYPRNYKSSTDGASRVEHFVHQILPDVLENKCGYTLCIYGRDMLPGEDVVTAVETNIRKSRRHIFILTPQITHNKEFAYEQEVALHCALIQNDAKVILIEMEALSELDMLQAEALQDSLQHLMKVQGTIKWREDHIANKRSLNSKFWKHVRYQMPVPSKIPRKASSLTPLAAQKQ
Large screens that a line does not name were inactive. Only a selection was taken, and hits are over-represented in it overall.

CC[C@H]1CN2CC[C@H]1C[C@@H]2CNC(=O)Nc1ccc(C(C)=O)cc1	none
Cc1o[nH]c(=O)c1CC(N)C(=O)O (stereo not given)	none
COc1ccc(-c2cc([C@H]3CN4CC[C@H]3C[C@@H]4CNC(=S)NCC(C)C)n(C)n2)cc1	none
CC[C@H]1CN2CC[C@H]1C[C@@H]2CNC(=S)NCCN1CCOCC1	none
CCCCn1c(C)c(C(=O)OCC)c2cc(OC(C)=O)c3ccccc3c21	none
Cn1nc(-c2ccc3ccccc3c2)cc1[C@H]1CN2CC[C@H]1C[C@@H]2CNC(=O)NCc1ccccc1	none
Cc1ccc(C(C)n2ccnc2-c2coc(C)n2)cn1 (stereo not given)	none
Cc1ccccc1N1CCN(Cc2ccccc2)CC1	none
CCN1CCN(Cc2ccc(N(C)C)cc2)CC1	ST2 IL33 inh 32%
COCCNC(=S)NC[C@H]1C[C@@H]2CCN1C[C@@H]2CN1CCN(c2ccccc2)CC1	none
CCN1CCN(Cc2ccc(OC)c(OC)c2)CC1	none
O=C(NC1CCCCCCC1)c1cn(Cc2ccccn2)cc(C(=O)N2CCSCC2)c1=O	none
Cn1nc(-c2cccs2)cc1[C@H]1CN2CC[C@H]1C[C@@H]2CNC(=O)N1CCOCC1	none
CN1CCc2nc(N)c(C#N)c(-c3ccc(Br)cc3)c2C1	ST2 IL33 inh 34.0%
Cc1cccc(N2CCN(Cc3ccccc3)CC2)c1C	none
Cn1nc(C2CCCC2)cc1[C@H]1CN2CC[C@H]1C[C@@H]2CO	none
CSCC(=O)N1C[C@@H]2C[C@H](C1)c1ccc(-c3ccc(SC)cc3)c(=O)n1C2	none
Cc1cccc(N2CCN(Cc3ccc([N+](=O)[O-])cc3)CC2)c1C	ST2 IL33 inh 47%
Cn1nc(-c2cccs2)cc1[C@H]1CN2CC[C@H]1C[C@@H]2CNC(=O)Nc1cccc(C#N)c1	ST2 IL33 inh 35.0%
CSc1ccc(-c2ccc(=O)n3c2[C@@H]2C[C@@H](CN(S(=O)(=O)c4ccccc4)C2)C3)cc1	none
CCN1CCN(Cc2ccc(Cl)cc2)CC1	none
